In all, about 33,000 sequences were measured (“E-score (-0.5 to 0.5)”: median about -0.015, highest 2% from about 0.3 on). The sample as a whole holds a higher share of the highest values than the screen did.
molecular target: T1, Abf1 (UniProt P14164); assay: PBM E-score (8-mer binding enrichment) (E-score (-0.5 to 0.5)); higher = stronger / more preferred TF binding; conditions: protein concentration: 200 nM; construct: GST-full length
T1 sequence: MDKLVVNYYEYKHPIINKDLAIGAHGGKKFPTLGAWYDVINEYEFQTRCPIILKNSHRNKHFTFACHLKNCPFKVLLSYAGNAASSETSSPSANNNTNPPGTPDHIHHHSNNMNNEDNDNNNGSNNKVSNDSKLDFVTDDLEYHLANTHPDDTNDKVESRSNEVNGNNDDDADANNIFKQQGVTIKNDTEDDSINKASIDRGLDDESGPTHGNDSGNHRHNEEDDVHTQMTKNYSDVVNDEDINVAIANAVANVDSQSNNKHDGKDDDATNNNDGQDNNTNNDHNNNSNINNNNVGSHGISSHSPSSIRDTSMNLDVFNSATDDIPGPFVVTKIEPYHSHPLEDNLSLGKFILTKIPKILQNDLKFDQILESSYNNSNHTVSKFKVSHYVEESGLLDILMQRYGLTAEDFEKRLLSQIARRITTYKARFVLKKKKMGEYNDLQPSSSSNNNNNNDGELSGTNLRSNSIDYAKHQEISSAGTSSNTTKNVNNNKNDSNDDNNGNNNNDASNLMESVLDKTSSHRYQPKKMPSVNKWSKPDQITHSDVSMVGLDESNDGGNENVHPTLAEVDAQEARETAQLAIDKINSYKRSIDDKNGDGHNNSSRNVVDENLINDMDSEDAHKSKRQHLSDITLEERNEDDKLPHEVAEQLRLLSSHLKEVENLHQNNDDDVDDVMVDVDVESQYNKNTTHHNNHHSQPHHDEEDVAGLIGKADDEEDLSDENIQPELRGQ
How it was run: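 Masliner-normalised scans of fluorescent anti-GST signal were the basis for scoring. That signal came from GST-tagged yeast transcription factors applied at about 100-200 nM to double-stranded universal all-10-mer Agilent arrays on fresh or once-stripped slides. Each ungapped eight-base word, pooled with its reverse complement, received an E-score from the Universal PBM Analysis Suite.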

| Sequence | PBM E-score |
| --- | --- |
| GTTGAGAA | 0.098 |
| GTACGGCA | 0.222 |
| CTTAGCGC | 0.117 |
| CATGATGC | 0.123 |
| ATTAGCGA | 0.136 |
| CATGTACG | 0.319 |
| ACATATCG | 0.118 |
| CATGCGGC | -0.229 |
| CCACTACA | -0.0773 |
| TCGTATAA | 0.4 |
| ATCACTAC | 0.375 |
| ACCGTAGG | 0.0666 |
| ATACGGCC | 0.208 |
| ACCCGAGT | -0.152 |
| ATCGGTCC | -0.295 |
| ACATATCC | 0.236 |
| GCTATGCA | -0.102 |
| CCCGTACC | 0.182 |
| ACATACCT | -0.0525 |
| ATACCCCA | 0.0583 |
| AACGATAC | 0.32 |
| CTGTGATA | 0.201 |
| GGGGCATA | -0.184 |
| CCCGCTAG | -0.157 |
| AAGATATA | 0.162 |

| Sequence | PBM E-score |
| --- | --- |
| GAGAGTGA | 0.324 |
| TATCATGA | 0.306 |
| CCGTGAAA | 0.381 |
| CGGGCGGA | -0.157 |
| AGACGTCA | 0.107 |
| CGTGACGA | 0.351 |
| TAACGATA | 0.36 |
| CAGGTAAG | -0.0344 |
| ACCAAGCT | -0.00876 |
| CTGATGTA | -0.129 |
| AAAATCAA | 0.0207 |
| CGAACCAA | 0.0494 |
| ACTGTATG | -0.184 |
| AGCCGTCC | 0.0251 |
| AATATCAA | 0.0238 |
| GTGACGCA | 0.103 |
| CTGCACGC | -0.24 |
| CAAGAACG | 0.123 |
| TATCACAA | 0.25 |
| GATACGGA | 0.279 |
| TCATGGGA | -0.042 |
| ACTGATAT | 0.108 |
| CTGTGATC | 0.0861 |
| AATACTAA | 0.0807 |
| CCGCACGC | -0.186 |

| Sequence | PBM E-score |
| --- | --- |
| AACTAATA | 0.306 |
| ATCATAAA | 0.303 |
| ATCACGAA | 0.256 |
| AAGGAACC | -0.053 |
| TATACATA | 0.0494 |
| GTGTCGGA | 0.0611 |
| GGGTCATA | -0.0763 |
| CACGATCA | 0.272 |
| CCCCCAGA | -0.326 |
| AATGAAAT | 0.166 |
| GGACGGTA | 0.134 |
| TGTGTGAA | -0.234 |
| GCACACGA | 0.303 |
| CGTTACAG | -0.0224 |
| GAGAATAA | 0.034 |
| AGTACGAA | 0.368 |
| ACATCACG | 0.231 |
| GAGTATCC | 0.0845 |
| CTACGGAA | 0.139 |
| CGACGAAC | 0.168 |
| TACCAAAA | 0.0276 |
| GCAGGTAC | -0.221 |
| TCAACGCA | -0.00848 |
| ACCGTACG | 0.34 |
| CCGTGATA | 0.283 |

| Sequence | PBM E-score |
| --- | --- |
| CACGGTGA | 0.308 |
| CGTTCGGC | 0.0205 |
| TAGTGTCA | 0.117 |
| ACGACTAC | 0.329 |
| AGTCGTTC | 0.212 |
| ACTCGTAT | 0.305 |
| ATCACGCC | 0.253 |
| CAGTGACC | 0.132 |
| TATGACCA | -0.0211 |
| ACACCCGT | -0.04 |
| ACGGCGAC | 0.224 |
| GTTGGTCA | 0.221 |
| TGATCCCA | -0.0944 |
| AAAACGAA | 0.167 |
| AAAGTATA | 0.101 |
| TCATCAGA | 0.094 |
| AATGATGT | 0.325 |
| CGTCGTTC | 0.313 |
| GTTAACGA | 0.252 |
| GCTACAGA | -0.126 |
| TAGTACGA | 0.287 |
| ACGTGATC | 0.261 |
| AGAAGTGA | 0.243 |
| AACGATCT | 0.303 |
| ACGATCGG | 0.168 |

| Sequence | PBM E-score |
| --- | --- |
| ATAATCAC | 0.331 |
| AACAAATT | 0.201 |
| GGTGTACA | -0.178 |
| ACCTTGGG | -0.0211 |
| ACTTATCC | 0.11 |
| CAAAATGA | 0.275 |
| AGGTGACC | 0.14 |
| AAATTCGG | 0.0545 |
| AAGATCCT | 0.0788 |
| GACCGGCC | -0.229 |
| ATCATTTG | 0.276 |
| AACCGTCT | -0.0069 |
| ACTTACGC | -0.0756 |
| CTCGAGGC | -0.193 |
| ATCGCGAT | 0.411 |
| ATTACGTG | 0.176 |
| CAGACAAC | -0.0277 |
| CAATCGTG | 0.122 |
| CACGTCAG | 0.0977 |
| ACGACGAA | 0.373 |
| GAGTGAAC | -0.115 |

Source: the supplement of paper PMC3334620
